Test results from PubChem BioAssay.
Activity calls are given as the source filed them.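 Rule for the calls, unless noted: active = visually confirmed hit in the image check and inhibition above 20%; inconclusive = visually confirmed hit but inhibition not above 20%; inactive = no visual hit in the image check.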

Columns and labels:
[1] = inhibitors of TNFa-induced NFkB p65 translocation, primary screen, imaging, HUVEC, MLSMR starter and 10KST1 sets (AID 438;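 active = inhibition above 20% together with a positive visual image hit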;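 note: compound added about 3h40 before a 20 min TNFalpha stimulation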;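 for inhibition: signal is the nuclear over cytoplasmic p65 intensity ratio per well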); details: HUVEC TNFa-induced p65 nuclear translocation; cell count: measured here: nuclei count (cytotoxicity indicator), at 2.08 µM; inhibition: at 2 µM, stronger effect = higher value, 0% TNFa-plus-vehicle, 100% no-TNFa wells
[2] = reduction of polyQ htt aggregates in cells – imaging, exon1htt(103Q)mCFP cells, high-content imaging, primary screen (AID 483;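 active = visual image review flags a hit and inhibition of aggregation exceeds 20%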;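 note: compound exposure lasted 3 days before fixation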;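 for nuclei count: percent of the per-plate median nuclei count of sample wells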); details: exon1htt(103Q)mCFP cell line, aggregate imaging, at 2 µM; inhibition of aggregation: stronger effect = higher value; nuclei count: measured here: cell count, toxicity
[3] = endothelial E-selectin expression blockers – imaging, HUVEC, immunofluorescence, MLSMR starter and 10KST1 sets, primary screen (AID 487); details: HUVEC TNFalpha-induced E-selectin immunofluorescence imaging, at 2 µM; inhibition: stronger effect = higher value; nuclei count: measured here: cell number, toxicity;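 for inhibition: signal is fraction of cell area covered by stained E-selectin grains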;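 for nuclei count: 100% = median nuclei count of all wells on the same plate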
[4] = target: Voltage-gated potassium channel subunit beta-2 (Rattus norvegicus) (UniProt P62483); assay: inhibitors of rat Kvbeta2 reductase activity – biochemical, NADPH fluorescence, primary screen (AID 622;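 active = fluorescence slope higher than the sample average by over 3 SD, cut at about -0.22 in these data, passing the limit was not always enough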;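 note: slope of raw intensity against log time taken from 70 to 1610 s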); details: recombinant KvBeta, 4-cyanobenzaldehyde reduction, at 10 µM, stronger effect = higher value
[5] = target: Voltage-gated potassium channel subunit beta-2 (Rattus norvegicus) (UniProt P62483); assay: enhancers of rat Kvbeta2 NADPH turnover – biochemical, NADPH fluorescence, primary screen (AID 623;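 active = NADPH fluorescence slope more negative than the mean of all samples by about 3 SD, 99.7% confidence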;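 note: fluorescence intensity change per second fitted from 20 to 320 s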); details: Recombinant KvBeta, NADPH fluorescence decrease slope, 10 min; at 10 µM; stronger effect = lower value
[6] = target: Alpha-2C adrenergic receptor (Homo sapiens) (UniProt P18825); assay: compounds altering alpha2C-coupled GIRK flux – cell-based, HEK293 alpha2C/GIRK1/2, thallium flux, primary screen (AID 624;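 active = fluorescence slope after compound addition differing from the mean of all screened samples at 99.7% confidence, in either direction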;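 note: slope of fluorescence ratio to pre-addition baseline per second over 15 to 24 s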); details: thallium flux BTC fluorescence, at 10 µM, actives lie on both sides
[7] = blockers of RIG-like receptor reporter activation – cell-based, Sendai virus stimulus, luciferase, 10K MLSCN set, TLR/RLR signaling modifier project, primary screen (AID 602276;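 active = inhibition at or above 50% at 10 µM; inactive = inhibition below 50%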;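 note: firefly luciferase from ISG56 promoter only with Renilla not read in this screen; 0% = Sendai virus plus DMSO and 100% = medium plus DMSO without virus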); details: HEK293 RL24 IRF3 luciferase reporter, at 10 µM, stronger effect = higher value
[8] = TLR3 IRF3 reporter activation blockers – cell-based, poly I:C stimulus, luciferase, 10K MLSCN set, primary screen (AID 602277;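 active = inhibition of the reporter signal at or above 50%; inactive = inhibition below 50%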); details: HEK293-TLR3 RL24 IRF3 luciferase reporter, at 10 µM, stronger effect = higher value

Sequence of Voltage-gated potassium channel subunit beta-2 (Rattus norvegicus) (P62483 whole entry, looked up): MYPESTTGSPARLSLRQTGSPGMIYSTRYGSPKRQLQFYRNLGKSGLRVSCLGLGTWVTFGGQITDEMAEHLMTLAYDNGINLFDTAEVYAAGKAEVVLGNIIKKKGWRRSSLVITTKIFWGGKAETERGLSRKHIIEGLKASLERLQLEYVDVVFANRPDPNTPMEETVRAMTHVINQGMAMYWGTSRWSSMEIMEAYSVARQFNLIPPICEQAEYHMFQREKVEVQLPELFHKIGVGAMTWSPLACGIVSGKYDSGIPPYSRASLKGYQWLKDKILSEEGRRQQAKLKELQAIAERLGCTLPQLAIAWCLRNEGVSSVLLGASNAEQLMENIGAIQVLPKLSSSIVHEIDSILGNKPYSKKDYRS
Sequence of Alpha-2C adrenergic receptor (Homo sapiens) (P18825 whole entry, looked up): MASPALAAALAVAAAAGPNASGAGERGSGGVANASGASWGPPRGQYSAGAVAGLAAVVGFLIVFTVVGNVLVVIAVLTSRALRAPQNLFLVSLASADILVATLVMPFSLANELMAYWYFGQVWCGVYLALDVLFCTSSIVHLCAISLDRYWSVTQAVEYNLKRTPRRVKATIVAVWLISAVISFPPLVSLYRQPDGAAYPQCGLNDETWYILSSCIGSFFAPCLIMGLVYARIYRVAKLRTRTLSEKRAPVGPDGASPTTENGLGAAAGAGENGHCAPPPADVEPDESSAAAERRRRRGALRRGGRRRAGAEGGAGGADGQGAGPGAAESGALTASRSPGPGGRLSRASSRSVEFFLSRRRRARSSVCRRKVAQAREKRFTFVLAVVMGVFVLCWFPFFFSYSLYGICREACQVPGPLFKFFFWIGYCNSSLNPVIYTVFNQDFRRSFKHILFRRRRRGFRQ

Compound | cell count [1] | inhibition [1] | inhibition of aggregation [2] | nuclei count [2] [%] | inhibition [3] | nuclei count [3] [%] | fluorescence slope [4] | NADPH fluorescence slope [5] | slope [6] | inhibition [7] | inhibition [8]
O=S(=O)(Nc1ccn(-c2ccccc2)n1)c1ccc(Br)cc1 | 395 | -1.6% (inactive) | 20.2% (inactive) | 98 | -35.6% (inactive) | 119 | -0.413 (inactive) | 0.000106 (inactive) | 0.00791 (inactive) | 10.7% (inactive) | 17.4% (inactive)
NC(=O)NC(c1ccccc1)c1ccccc1F (stereo not drawn) | 565 | -4.8% (inactive) | 12.6% (inactive) | 99.1 | 36.7% (inactive) | 88.9 | -0.317 (inactive) | 5.1e-06 (inactive) | 0.00595 (inactive) | 2.53% (inactive) | 25.9% (inactive)
O=C(CCc1ccccc1)Nc1ccncc1 | 412 | 1% (inactive) | 7.9% (inactive) | 94.1 | -273% (inactive) | 118 | -0.446 (inactive) | -1.1e-05 (inactive) | 0.00342 (inactive) | -2.19% (inactive) | 11.2% (inactive)
CC(=O)N(C(C)=O)c1cccc2c(N(C(C)=O)C(C)=O)cccc12 | 450 | -10.7% (inactive) | 26.2% (inactive) | 44.9 | -28.6% (inactive) | 87.9 | -0.431 (inactive) | -5.3e-05 (inactive) | 0.00429 (inactive) | 12.7% (inactive) | 31.6% (inactive)
Cc1ccc(C(=O)NCc2ccc3c(c2)OCO3)cc1S(=O)(=O)N1CCCCC1 | 437 | 4.7% (inactive) | -2.6% (inactive) | 99.9 | -39.8% (inactive) | 113 | -0.451 (inactive) | 4.6e-05 (inactive) | 0.00487 (inactive) | -2.9% (inactive) | -10.9% (inactive)
CC1=C(C(=O)NC2CCC(C)CC2)C2(CCC(C)CC2)OC1=O (stereo not drawn) | 640 | 17.2% (inactive) | -14.7% (inactive) | 99.8 | 5.3% (inactive) | 126 | -0.486 (inactive) | 7.7e-06 (inactive) | 0.00549 (inactive) | 10.7% (inactive) | 15.1% (inactive)
CSc1nc(N)nc(SCCS(=O)(=O)c2ccc(Cl)cc2)c1C#N | 401 | 2.8% (inactive) | 24.9% (inactive) | 95.8 | -48% (inactive) | 113 | -0.442 (inactive) | -2.1e-05 (inactive) | 0.00602 (inactive) | 5.62% (inactive) | 12.8% (inactive)
O=c1c2cc(N3CCOCC3)ccc2[nH]c(=S)n1CCCN1CCCC1 | 739 | 3% (inactive) | 6.2% (inactive) | 105 | -35% (inactive) | 106 | -0.0484 (active) | -1.6e-06 (inactive) | 0.00568 (inactive) | 3.61% (inactive) | 32.7% (inactive)
N#CC1=C(SCC(=O)NC23CC4CC(CC(C4)C2)C3)NC(=O)C(C#N)C12CCCCC2 (stereo not drawn) | 755 | -9.3% (inactive) | 16.9% (inactive) | 100 | -142% (inactive) | 123 | -0.519 (inactive) | -6.2e-05 (inactive) | 0.00603 (inactive) | 16.3% (inactive) | -22.7% (inactive)
CCc1ccc(N(CC(=O)NC2CCCC2)S(=O)(=O)c2c(C)noc2C)cc1 | 720 | -0.8% (inactive) | -6% (inactive) | 97.9 | -48.7% (inactive) | 102 | -0.569 (inactive) | -4.6e-05 (inactive) | 0.00649 (inactive) | 4.77% (inactive) | 37.7% (inactive)
Cc1cc(Br)ccc1NC(=O)CNC(=O)CSc1n[nH]c(N)n1 | 390 | -12.1% (inactive) | -13.4% (inactive) | 74.3 | -25.1% (inactive) | 115 | -0.58 (inactive) | -3.3e-05 (inactive) | 0.00679 (inactive) | 13.4% (inactive) | 37.1% (inactive)
O=S(=O)(c1ccccc1)N1CCN(S(=O)(=O)c2ccccc2)C1 | 281 | 5.1% (inactive) | -0.4% (inactive) | 95 | -60.7% (inactive) | 96.4 | -0.337 (inactive) | -5.3e-05 (inactive) | 0.00677 (inactive) | 10.4% (inactive) | 13.2% (inactive)
CCn1c(C)cc(=S)c2ccccc21 | 587 | -5.3% (inactive) | -16.1% (inactive) | 105 | -56.4% (inactive) | 90.4 | -0.611 (inactive) | -2.2e-05 (inactive) | 0.00608 (inactive) | 1.4% (inactive) | 12.6% (inactive)
CC(C)(C)C(=O)CNS(=O)(=O)c1ccc(S(=O)(=O)NC2CCCC2)cc1 | 479 | 6% (inactive) | 2.6% (inactive) | 113 | -35.9% (inactive) | 94.4 | -0.47 (inactive) | 2.8e-05 (inactive) | 0.00543 (inactive) | 9.9% (inactive) | 22.1% (inactive)
CC(C)CC1NC2(C(=O)N(C)c3ccccc32)C2C(=O)N(C(C)C)C(=O)C12 (stereo not drawn) | 798 | -5.5% (inactive) | -49.8% (inactive) | 72.1 | 13.8% (inactive) | 103 | -0.482 (inactive) | 9.4e-06 (inactive) | 0.00636 (inactive) | -1.45% (inactive) | -17% (inactive)
O=C(CSc1nnc(C2CC2)n1Cc1ccccc1)c1ccc(S(=O)(=O)N2CCOCC2)cc1 | 426 | 15.8% (inactive) | 1.1% (inactive) | 96.7 | -55.3% (inactive) | 112 | -0.412 (inactive) | -0.000138 (inactive) | 0.00543 (inactive) | 13.7% (inactive) | 24% (inactive)
CCn1c(NC(=O)c2cccc(Cn3cc(Cl)cn3)c2)nc2ccccc21 | 598 | 4% (inactive) | 13.3% (inactive) | 81.8 | -45.1% (inactive) | 110 | -0.506 (inactive) | -5.4e-05 (inactive) | 0.0059 (inactive) | -3.99% (inactive) | -9.89% (inactive)
O=C(CCCOc1ccccc1)N1CCN(c2ccccn2)CC1 | 232 | -4.8% (inactive) | 15.3% (inactive) | 53.2 | -18.6% (inactive) | 78 | -0.487 (inactive) | -3.3e-07 (inactive) | 0.00525 (inactive) | 2.47% (inactive) | -54.1% (inactive)
O=C(O)CC(NC(=O)c1ccccc1NC(=O)c1ccccc1)C(=O)O (stereo not drawn) | 284 | -0.3% (inactive) | 8.8% (inactive) | 111 | 22.6% (inactive) | 90 | -0.403 (inactive) | 1.9e-05 (inactive) | 0.00592 (inactive) | -6.91% (inactive) | -15.2% (inactive)
CC1=C(C(=O)Nc2ccccc2)C(c2ccco2)C(C#N)=C(SCC(=O)Nc2cccc(C)c2C)N1 (stereo not drawn) | 625 | 15.7% (inactive) | 16% (inactive) | 89.5 | -16.6% (inactive) | 129 | -0.412 (inactive) | -1.1e-05 (inactive) | 0.00681 (inactive) | 9.65% (inactive) | 21.2% (inactive)
O=C(COc1cccc(Oc2ccccc2)c1)Nc1ncccn1 | 739 | 3.1% (inactive) | 12.8% (inactive) | 103 | -25.1% (inactive) | 111 | -0.609 (inactive) | -1.1e-05 (inactive) | 0.00604 (inactive) | 4.77% (inactive) | 4.74% (inactive)
CC(=O)Nc1ccc(S(=O)(=O)N2CCC(NC(C)=O)(c3cccc(F)c3)CC2)cc1 | 682 | -5.8% (inactive) | -25.6% (inactive) | 130 | -10.1% (inactive) | 109 | -0.494 (inactive) | -4.3e-05 (inactive) | 0.0062 (inactive) | 8.44% (inactive) | 28.9% (inactive)
Cn1c(SCC(=O)N2CCOCC2)nnc1-c1cnccn1 | 656 | 1% (inactive) | -11.1% (inactive) | 122 | -36.3% (inactive) | 114 | -0.396 (inactive) | 8e-06 (inactive) | 0.00449 (inactive) | 3.04% (inactive) | 21.7% (inactive)
Cc1nnc(SCC(=O)NCc2ccccc2)s1 | 513 | -11.9% (inactive) | 27.7% (inactive) | 78.7 | 10.5% (inactive) | 120 | -0.447 (inactive) | -2.7e-05 (inactive) | 0.00344 (inactive) | 1.7% (inactive) | 30.9% (inactive)
COC(=O)Oc1c(Br)c(=O)oc2ccccc12 | 594 | 7.7% (inactive) | -8.6% (inactive) | 99.4 | -49.4% (inactive) | 110 | -0.443 (inactive) | -3.2e-05 (inactive) | 0.00521 (inactive) | -15.5% (inactive) | -23.7% (inactive)
CCN(CC)CC(C)CNC(=O)CC(C(=O)N1CCc2ccccc21)n1ccnc1 (stereo not drawn) | 604 | -10% (inactive) | 10.7% (inactive) | 98.5 | -125% (inactive) | 110 | -0.464 (inactive) | 6.1e-05 (inactive) | 0.00462 (inactive) | 3.93% (inactive) | 11% (inactive)
CCOC(=O)N1CCN(CCC(=O)c2ccc(Cl)cc2)CC1 | 533 | -10.6% (inactive) | -1.1% (inactive) | 116 | -30.8% (inactive) | 69.7 | -0.611 (inactive) | -3.9e-05 (inactive) | 0.00547 (inactive) | 2.5% (inactive) | 2.89% (inactive)
COc1ccccc1C(=O)N1CCN(C(=O)COc2cccc(C)c2)CC1 | 430 | -5.5% (inactive) | 11.7% (inactive) | 94.2 | -52.5% (inactive) | 102 | -0.288 (inactive) | -5.4e-05 (inactive) | 0.00401 (inactive) | 14% (inactive) | 23.5% (inactive)
